Assay results from PMC5540273 (PLoS ONE, 2017).

Columns and labels:
Conditions in all cases: concentration: 1 μM, replicates: in singlicate; n = 1
[1] = tested on: PRKD3
[2] = tested on: PRKG1
[3] = tested on: PRKG2
[4] = tested on: T1, PRKR
T1 construct: gene EIF2AK2

[5] = tested on: PRKX
[6] = tested on: PRP4
[7] = tested on: T2, PYK2
T2 construct: gene PTK2B

[8] = tested on: QSK
[9] = tested on: RAF1
[10] = tested on: RET
[11] = tested on: RIOK1
[12] = tested on: RIOK2
[13] = tested on: RIOK3
[14] = tested on: RIPK1
[15] = tested on: RIPK2
[16] = tested on: RIPK4
[17] = tested on: RIPK5
[18] = tested on: ROCK1
[19] = tested on: ROCK2
[20] = tested on: ROS1
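Note: KINOMEscan kinase panel screen.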

Compound | %Inh [1] [%] | %Inh [2] [%] | %Inh [3] [%] | %Inh [4] [%] | %Inh [5] [%] | %Inh [6] [%] | %Inh [7] [%] | %Inh [8] [%] | %Inh [9] [%] | %Inh [10] [%] | %Inh [11] [%] | %Inh [12] [%] | %Inh [13] [%] | %Inh [14] [%] | %Inh [15] [%] | %Inh [16] [%] | %Inh [17] [%] | %Inh [18] [%] | %Inh [19] [%] | %Inh [20] [%]
CC(C)c1nc(-c2ccc(F)c(NS(=O)(=O)c3c(F)cccc3F)c2)c(-c2ccnc(Nc3ccc(N4CCOCC4)nc3)n2)s1 [GSK1804250] | 100 | 1 | 1 | 35 | 23 | 2 | 50 | 32 | 95.3 | 89 | 30 | 13 | 84 | 0 | 97.6 | 0 | 19 | 12 | 2 | 17
COc1ccc(C)c(Nc2ccnc(Nc3ccc(-c4cnc[nH]4)cc3)n2)c1.Cl [GW784041] | 0 | 0 | 12 | 0 | 0 | 0 | 5 | 0 | 27 | 0 | 36 | 6 | 34 | 13 | 100 | 0 | 0 | 0 | 0 | 3
COc1ccc(C2=C(Nc3cccc(O)c3)C(=O)NC2=O)cc1 [SB-390766] | 0 | 0 | 0 | 0 | 0 | 49 | 0 | 12 | 96.2 | 25 | 22 | 0 | 0 | 0 | 32 | 10 | 0 | 18 | 19 | 0
O=C1NC(=O)C(c2ccccc2Cl)=C1Nc1cccc(Cl)c1 [SB-342409] | 22 | 0 | 0 | 0 | 15 | 0 | 5 | 5 | 37 | 1 | 4 | 0 | 0 | 4 | 100 | 21 | 14 | 0 | 0 | 0
O=C(Nc1n[nH]c2nc(-c3cccc(O)c3)ccc12)C1CC1 [SB-711805] | 0 | 21 | 35 | 100 | 0 | 0 | 11 | 18 | 6 | 0 | 53 | 11 | 59 | 14 | 5 | 37 | 7 | 2 | 0 | 0
CS(=O)(=O)c1cccc(CNc2nc(Nc3ccc4c(c3)CCC(=O)N4)ncc2C(F)(F)F)c1 | 4 | 0 | 0 | 0 | 0 | 30 | 26 | 0 | 0 | 90.1 | 62 | 0 | 59 | 0 | 2 | 17 | 0 | 0 | 0 | 31
CSc1ccc(NC2=C(c3ccc(Cl)cc3)C(=O)NC2=O)cc1 [SB-317658] | 0 | 6 | 0 | 0 | 0 | 0 | 0 | 0 | 13 | 7 | 3 | 0 | 20 | 0 | 0 | 16 | 7 | 38 | 0 | 3
Fc1cc(Cl)ccc1Nc1ccnc2cc(-c3ccc(CN4CCOCC4)o3)ccc12 [GW560109] | 19 | 25 | 0 | 0 | 24 | 44 | 5 | 70 | 11 | 99.8 | 30 | 0 | 0 | 0 | 94.4 | 0 | 0 | 5 | 46 | 0
Cn1cc(-c2ccc3c(c2)CCN3C(=O)Cc2cc(F)cc(C(F)(F)F)c2)c2c(N)ncnc21 [GSK2635225] | 18 | 0 | 16 | 15 | 6 | 16 | 0 | 10 | 11 | 35 | 21 | 2 | 26 | 100 | 59 | 0 | 0 | 3 | 6 | 29
Cl.Cl.NCC(NC(=O)c1cc(-c2cccnc2)c(-c2ccnc3[nH]ccc23)s1)c1ccccc1 (centres unmarked) [GSK1323434] | 34 | 45 | 68 | 0 | 56 | 29 | 10 | 13 | 12 | 28 | 60 | 54 | 57 | 10 | 26 | 16 | 0 | 99.7 | 99.4 | 20
